From PubChem BioAssay (NCATS)
Results filed as inconclusive are left out. Where a call stands in place of a potency, no number is given. Values without a mark were called inactive. Activity calls are given as the source filed them. Calls follow the shape of the dose curve; as a rule, active = well fitted curve in the direction sought with a large enough effect; inconclusive = small, poorly fitted or top-dose-only effect, or another doubt; inactive = no such curve, though single readings can be large; an effect the other way counts as inactive or inconclusive.

Assays:
[1] = qHTS for Inhibitors of Plasmodium falciparum (DD2) proliferation (AID 504314);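 also: parasite DNA measured by SYBR Green fluorescence after red cell lysis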
Procedure, shortened: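 SYBR Green DNA-fluorescence growth assay: infected RBCs at 0.3% parasitemia, 2.5% hematocrit, 72 h compound exposure, 37C, 5% CO2; overnight lysis with dye at RT; normalized to 0.29 uM artemisinin and vehicle.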

[2] = qHTS for Inhibitors of Plasmodium falciparum (7G8) proliferation (AID 504316); also: nearly all actives have a fitted effect of over 65% in size; also: potency is read from the fitted curve at half-maximal effect
Procedure, shortened: (§1)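 Parasite growth measured as SYBR Green DNA fluorescence (ex 485, em 535 nm) after overnight lysis following 72 h culture at 37 °C, 0.3% parasitemia, 2.5% hematocrit. Values normalized against DMSO and 0.29 uM artemisinin controls, with plate-stack correction.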

[3] = qHTS for Inhibitors of Plasmodium falciparum (HB3) proliferation (AID 504318); also: nearly all actives have a fitted effect of over 60% in size
Procedure, shortened: as §1

[4] = qHTS for Inhibitors of Plasmodium falciparum (CP250) proliferation (AID 504320)
Procedure, shortened: as §1

[5] = qHTS for Inhibitors of Plasmodium falciparum (GB4) proliferation (AID 504315); also: nearly all actives have a fitted effect of over 50% in size
Procedure, shortened: as §1

Structure (SMILES) | Potency [1] | Potency [2] | Potency [3] | Potency [4] | Potency [5] | activity, negative = inhibition [1]
C[C@@H]1C=CCCO[C@]12C(=O)Nc1ccc(O)cc12 | inactive | inactive | inactive | inactive |  | 
COC(=O)C1=C2C=CCCN2C(=O)NC1c1ccccc1 (stereo unspecified) | inactive |  |  | inactive | inactive | 
COc1cccc([C@H]2Oc3ccc(OC)cc3C(=NOCC[C@@H]3C=C[C@H](OC(C)=O)[C@@H](COC(C)=O)O3)[C@H]2O)c1 | inactive | inactive | inactive | inactive |  | 
COc1ccc(COC(=O)NN=C2C[C@@H](O)[C@@H](O)[C@@H]3[C@H]4C(=O)N(c5cccc(Oc6ccccc6)c5)C(=O)[C@@H]4CC[C@H]23)cc1 | inactive | inactive | inactive | inactive |  | 
CCCCc1cc2c(cn1)=C(OC(=O)c1cnc3ccccc3n1)C(C)(OC(=O)CC)C(=O)C=2 (stereo unspecified) |  | 1690 nM (active) |  | inactive |  | 2.28% [at 1.12 µM]
COC(=O)N1C(C2CC2)=Cc2ccccc2C1CC(C)=O (stereo unspecified) |  | inactive | inactive | inactive |  | -2.33% [at 1.12 µM]
CC(=O)O[C@H](C(=O)O[C@@H]1C[C@@H](CCC[C@H]2O[C@H](C(=O)OC(C)C)CC[C@@H]2C)O[C@@H](CC#N)C1)c1ccccc1 | inactive |  |  | inactive | inactive | 
C(=Cc1nc(-c2ccccc2)oc1Nc1ccc2ccccc2c1)c1ccccc1 |  | inactive | inactive | inactive | inactive | 
COC(=O)[C@@H]1C=C[C@H](C)[C@H](CCOc2ccccc2)O1 | inactive |  |  | inactive | inactive | 
C=CCN1c2ccccc2[C@]23CCC(=O)N(CCc4ccccn4)C2=NC(C(=O)OC)=C(C(=O)OC)[C@H]13 | inactive |  |  | inactive |  | 
CCN1C(=NCCCOC(C)C)N[C@@H](CCc2ccccc2)[C@H](C(=O)OC)[C@H]1C | inactive | inactive | inactive | inactive |  | 
C[C@@H]1C[C@H]2[C@@H](C)C(=O)N3[C@@H](C[C@@H](C)[C@@H]3c3ccccc3)[C@@H](C)C(=O)N2[C@H]1c1ccccc1 | inactive |  | inactive | inactive |  | 
COc1ccc(C=CNC(=O)c2ccc(OC)cc2)cc1 | inactive |  |  | inactive | inactive | 
COC(=O)CC=C[C@H](C)[C@@H](NC(=O)C(F)(F)F)c1ccccc1Br | inactive | inactive |  | inactive |  | 
COC(=O)CCCC1=CC2=C(c3ccccc3)C(=O)C(C)(OC(=O)C3CCCC3)C(=O)C2=CN1Cc1ccc(OC)cc1 (stereo unspecified) |  |  |  | inactive |  | 1.81% [at 1.12 µM]
COC(=O)C1=C(C(=O)OC)[C@@H]2N(Cc3ccccc3)c3ccccc3[C@@]23C[C@@H](C(=O)OC)N(C(=O)NCc2ccccc2)C3=C1 |  |  |  | inactive | inactive | 
COC1=C[C@H](C(=O)NCc2ccc(Br)cc2)[C@H](C)[C@@H](c2ccccc2)CC1=O |  | inactive | inactive | inactive | inactive | 
COCCN1C(=O)C2=C(C1=O)C1N(C)c3ccccc3[C@@]13C[C@@H](CO)N(C(=O)c1ccc(Br)cc1)C3=N2 (stereo partly specified) |  |  |  | inactive |  | 
